Test results from PubChem BioAssay (NCATS).
Where “and” joins values, the source holds several entries; their conditions need not be identical. Equal entries are not always repeated. Results filed as inconclusive are left out. Calls of active or inactive are those of the source. Unless noted, calls follow the shape of the dose curve; as a rule, active = well fitted curve in the direction sought with a large enough effect; inconclusive = small, poorly fitted or top-dose-only effect, or another doubt; inactive = no such curve, though single readings can be large; an effect the other way counts as inactive or inconclusive.

What was measured:
[1] = target: Cytochrome P450 1A2 (Homo sapiens) (UniProt P05177); experiment: p450-cyp1a2 (AID 410; calls by dose curve; also: potency is read from the fitted curve at half-maximal effect)
Sequence of Cytochrome P450 1A2 (Homo sapiens) (P05177 whole entry, looked up): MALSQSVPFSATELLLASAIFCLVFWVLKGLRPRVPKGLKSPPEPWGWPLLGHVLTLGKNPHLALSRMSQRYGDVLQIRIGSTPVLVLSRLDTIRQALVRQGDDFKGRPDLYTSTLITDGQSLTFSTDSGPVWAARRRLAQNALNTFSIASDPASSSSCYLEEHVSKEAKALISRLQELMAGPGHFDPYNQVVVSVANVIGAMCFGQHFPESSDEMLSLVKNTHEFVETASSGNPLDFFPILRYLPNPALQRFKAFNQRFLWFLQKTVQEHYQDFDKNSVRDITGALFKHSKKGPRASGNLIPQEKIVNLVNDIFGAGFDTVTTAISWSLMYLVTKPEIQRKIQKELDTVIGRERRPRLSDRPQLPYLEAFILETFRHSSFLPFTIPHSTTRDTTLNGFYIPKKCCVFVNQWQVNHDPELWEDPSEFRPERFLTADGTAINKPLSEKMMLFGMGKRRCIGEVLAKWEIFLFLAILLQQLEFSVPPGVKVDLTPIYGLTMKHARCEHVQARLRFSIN
Procedure, shortened: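 Read-out is luminescence from luciferin produced by CYP1A2 demethylation of Luciferin-ME (100uM, at Km). Detection reagent stopped the 60 min NADPH-dependent reaction; signals were normalized to 57 uM furafylline.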

[2] = target: 3',5'-cyclic-AMP phosphodiesterase 4B (Homo sapiens) (UniProt Q07343); experiment: qHTS Assay for Inhibitors of PDE-IV (AID 607; active = well fitted activation curve with a large enough effect in the main read-out, with a control signal flat, not every such curve was filed as active; also: % of control where 0% means no effect)
Sequence of 3',5'-cyclic-AMP phosphodiesterase 4B (Homo sapiens) (Q07343 whole entry, looked up): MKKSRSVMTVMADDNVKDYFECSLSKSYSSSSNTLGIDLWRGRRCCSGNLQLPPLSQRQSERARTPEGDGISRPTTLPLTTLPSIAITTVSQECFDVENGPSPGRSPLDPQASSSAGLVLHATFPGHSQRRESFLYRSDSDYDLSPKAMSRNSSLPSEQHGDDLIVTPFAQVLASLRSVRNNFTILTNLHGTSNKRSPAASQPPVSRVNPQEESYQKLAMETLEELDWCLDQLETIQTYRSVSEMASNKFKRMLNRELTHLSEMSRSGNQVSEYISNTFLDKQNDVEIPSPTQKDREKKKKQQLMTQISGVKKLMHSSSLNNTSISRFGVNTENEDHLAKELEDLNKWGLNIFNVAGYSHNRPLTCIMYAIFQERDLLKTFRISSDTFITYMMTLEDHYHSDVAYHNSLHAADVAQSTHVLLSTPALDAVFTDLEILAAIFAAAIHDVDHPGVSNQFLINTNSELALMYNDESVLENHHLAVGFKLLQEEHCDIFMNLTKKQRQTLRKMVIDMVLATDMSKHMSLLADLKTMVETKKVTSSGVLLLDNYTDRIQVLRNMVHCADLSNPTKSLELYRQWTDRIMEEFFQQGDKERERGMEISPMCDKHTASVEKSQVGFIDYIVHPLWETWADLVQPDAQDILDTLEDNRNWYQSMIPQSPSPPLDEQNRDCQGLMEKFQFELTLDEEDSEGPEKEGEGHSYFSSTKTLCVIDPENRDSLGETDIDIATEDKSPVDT
Procedure, shortened: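 ACTOne HEK293 cells carry a modified cAMP-gated CNG channel and express endogenous PDE4; plated 1000 cells/well, compounds up to 22.9 uM final. Membrane-potential dye fluorescence (ex 535/em 590) was read; parental cells received 10 uM forskolin + 100 uM RO 20-1724.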

[3] = qHTS Assay for Identification of Small Molecule Agonists for Thrombopoietin (TPO) Signaling Pathway (AID 917); also: % is scaled to controls: 0 for no effect and ±100 for the full control effect
Procedure, shortened: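 Stimulation at the TPO EC50 (26 pM final) was used to detect activators. Ba/F3 mouse cells bearing human TPO receptor and a luciferase reporter under the Glycoprotein IIb promoter were exposed to compounds for 24 hrs at 37 C.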

[4] = Cell Viability - Jurkat (AID 426;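 active = dose-dependent loss of cell ATP signal giving a full or clear fitted curve, ranked by lower potency value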;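 also: potency is read from the fitted curve at half-maximal effect; cells exposed to compound for 40 hours at 37 °C before ATP read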); settings: qHTS
Procedure, shortened: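 Cytotoxicity was scored as loss of cellular ATP, measured by luciferase-based luminescence, in Jurkat clone E6-1 cells after 40 h compound treatment; tamoxifen and doxorubicin served as positive controls.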

[5] = Cellular Toxicity (caspase-3) Jurkat (AID 655); settings: Jurkat caspase-3 activation, luminescence; caspase-3 activation: at 92.2 µM (top of the series), DMSO = 0%, tamoxifen = 100%;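 also: cells exposed to compound for 16 h at 37 °C before reading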
Procedure, shortened: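 Jurkat cells (5000/well) in complete medium exposed 16 h at 37 C; caspase-3/7 activity read by Caspase-Glo luminescence after 20 min at room temperature. Normalized to DMSO and 100 uM tamoxifen; AC50 from Hill fits.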

[6] = Cellular Toxicity (caspase-3) NIH 3T3 (AID 666);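 also: caspase signal read after 16 h compound exposure; 0% = DMSO basal and 100% = 100 µM tamoxifen stimulation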
Procedure, shortened: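 Activity: caspase-3/7 induction, NIH 3T3 cells, 16 hr treatment at 37°C, luminescent Caspase-Glo detection; AC50 via Hill equation.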

[7] = Cell Viability - LYMP2-001 (AID 921);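 also: 0% = DMSO only and full inhibition = tetraoctylammonium bromide control wells; nearly all actives have a fitted effect of over 70% in size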
Procedure, shortened: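 Human lymphoblastoid LYMP2-001 cells, 2500 per well, in complete medium, treated 24 h at 37 C. Viability from cellular ATP by CellTiter-Glo luminescence; AC50 from Hill-equation fits of qHTS concentration-response.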

[8] = Cell Viability - LYMP2-005 (AID 967);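 also: plate controls were DMSO only for no effect and 92 µM tetraoctylammonium bromide control for full effect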
Procedure, shortened: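 Human lymphoblastoid LYMP2-005 cells, 2,500 per well in complete medium, rested 5 h at 37C then compound-treated 24 h at 37C. Intracellular ATP read by CellTiter-Glo luminescence after 30 min at room temperature; AC50 from Hill-equation fits of concentration-response data.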

[9] = Cell Viability - LYMP2-015 (AID 971);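 also: 0% = DMSO only and full effect = 92 µM tetraoctylammonium bromide; nearly all actives have a fitted effect of over 55% in size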
Procedure, shortened: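 AC50 values reflect Hill-model fits of ATP-based luminescence (CellTiter-Glo) from a human lymphoblastoid line, 2500 cells/well, treated 24 hr at 37 C.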

[10] = Cell Viability - LYMP2-002 (AID 977);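 also: compound exposure lasted 24 h at 37 °C; plate controls were DMSO only for no effect and 92 µM tetraoctylammonium bromide for full effect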
Procedure, shortened: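 Human lymphoblastoid cells, 2500/well, complete medium; 5 h 37 C settle; compound 24 h 37 C; CellTiter-Glo, 30 min RT; luminescence. Decrease in ATP = cytotoxicity; AC50 via Hill equation.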

[11] = Cell Viability - LYMP2-006 (AID 978); also: % is scaled to controls: 0 for no effect and ±100 for the full control effect; nearly all actives have a fitted effect of over 60% in size
Procedure, shortened: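 Human lymphoblastoid cells (LYMP2-006), 2500/well in complete medium, were treated with compound for 24 hr at 37 C. Cellular ATP was read by CellTiter-Glo luminescence after 30 min, and AC50 values came from Hill-equation fits of concentration-response data.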

[12] = Cell Viability - LYMP2-014 (AID 983);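 also: plate controls were DMSO only for no effect and 92 µM tetraoctylammonium bromide for full effect; nearly all actives have a fitted effect of over 50% in size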
Procedure, shortened: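 Quantitative HTS in lymphoblastoid cells: 24 hr compound exposure, then CellTiter-Glo ATP luminescence. Positive control was tetraoctylammonium bromide, 6.4pM to 92 uM.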

[13] = Cell Viability - LYMP2-020 (AID 986);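 also: plate controls were DMSO only for no effect and tetraoctylammonium bromide at 92 µM for full effect; nearly all actives have a fitted effect of over 55% in size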
Procedure, shortened: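 Cells at 2500 per well receive a 24 hr compound exposure at 37 C. Viability is measured as ATP-dependent luciferase luminescence, with AC50 modeled from qHTS concentration-response curves.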

[14] = target: Glucocorticoid receptor (Homo sapiens) (UniProt P04150); experiment: qHTS assay for small molecule agonists of glucocorticoid receptor signaling (AID 588532; active = well fitted curve in the direction sought with a large enough effect in the signal ratio, with a control signal flat; the % refers to the signal ratio;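 also: 100% = dexamethasone at 0.1 µM and 0% = DMSO only wells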); settings: HeLa MMTV-bla, beta-lactamase ratio, agonist, 18 h; hits give high values; percent of dexamethasone control, DMSO zero
Sequence of Glucocorticoid receptor (Homo sapiens) (P04150 whole entry, looked up): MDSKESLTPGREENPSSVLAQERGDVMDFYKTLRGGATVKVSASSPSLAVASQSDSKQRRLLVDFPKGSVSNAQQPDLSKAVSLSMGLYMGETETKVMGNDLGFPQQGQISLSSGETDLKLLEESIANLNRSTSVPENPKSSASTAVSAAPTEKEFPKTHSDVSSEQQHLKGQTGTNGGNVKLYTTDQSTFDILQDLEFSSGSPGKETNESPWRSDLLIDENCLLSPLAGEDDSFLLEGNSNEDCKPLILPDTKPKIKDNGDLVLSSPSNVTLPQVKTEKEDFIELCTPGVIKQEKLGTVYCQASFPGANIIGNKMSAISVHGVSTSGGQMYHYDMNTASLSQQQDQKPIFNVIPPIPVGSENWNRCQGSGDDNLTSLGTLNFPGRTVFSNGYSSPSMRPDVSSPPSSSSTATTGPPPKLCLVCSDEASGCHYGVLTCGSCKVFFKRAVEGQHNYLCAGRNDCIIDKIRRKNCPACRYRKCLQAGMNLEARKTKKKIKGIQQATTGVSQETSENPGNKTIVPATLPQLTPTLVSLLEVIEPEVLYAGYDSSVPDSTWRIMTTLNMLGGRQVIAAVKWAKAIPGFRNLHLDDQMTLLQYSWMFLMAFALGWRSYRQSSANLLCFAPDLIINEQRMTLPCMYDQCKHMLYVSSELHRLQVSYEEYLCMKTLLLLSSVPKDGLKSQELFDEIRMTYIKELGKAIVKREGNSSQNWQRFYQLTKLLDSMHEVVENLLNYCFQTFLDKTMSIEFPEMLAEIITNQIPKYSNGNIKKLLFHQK
Procedure, shortened: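 Cells were plated and rested 3-5 h at 37 C, compounds were added in titration and incubated 18 h, then CCF4 substrate was loaded for 2 h at RT before reading blue/green fluorescence. EC50 came from Hill-equation fitting.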

[15] = target: Thyroid hormone receptor beta (Homo sapiens) (UniProt P10828); experiment: qHTS assay for small molecule antagonists of thyroid hormone receptor beta signaling (AID 588547; active = well fitted inhibition curve with a large enough effect in the signal ratio, with a control signal flat, not every such curve was filed as active; the % refers to the signal ratio;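 also: cells stimulated with 0.4 nM T3 agonist during compound exposure; % is scaled to controls: 0 for no effect and ±100 for the full control effect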); settings: TR-UAS-bla HEK293, beta-lactamase ratio, antagonist mode, 18 h
Sequence of Thyroid hormone receptor beta (Homo sapiens) (P10828 whole entry, looked up): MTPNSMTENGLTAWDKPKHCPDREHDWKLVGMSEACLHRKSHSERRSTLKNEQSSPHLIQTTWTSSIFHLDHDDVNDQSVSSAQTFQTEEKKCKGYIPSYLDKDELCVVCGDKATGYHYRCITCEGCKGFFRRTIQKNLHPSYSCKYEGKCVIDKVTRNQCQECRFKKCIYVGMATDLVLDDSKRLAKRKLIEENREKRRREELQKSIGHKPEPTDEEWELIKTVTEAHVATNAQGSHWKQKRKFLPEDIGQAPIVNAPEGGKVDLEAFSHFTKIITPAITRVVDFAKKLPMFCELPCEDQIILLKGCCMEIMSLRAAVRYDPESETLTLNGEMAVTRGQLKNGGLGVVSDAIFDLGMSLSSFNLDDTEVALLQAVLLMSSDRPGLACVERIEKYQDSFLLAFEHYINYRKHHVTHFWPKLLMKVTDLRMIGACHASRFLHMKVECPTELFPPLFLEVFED
Procedure, shortened: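 TR-UAS-bla GripTite HEK293 cells in 2% charcoal/dextran FBS medium; compounds 0.59 nM to 92 uM with T3 at 0.4nM final, 18 h at 37 C. Beta-lactamase read by CCF4 fluorescence (460/530 nm); Hill fits gave IC50 and efficacy.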

[16] = qHTS assay for small molecule activators of the nuclear factor-kappa B (NF-kB) signaling pathway (AID 651749; active = well fitted activation curve with a large enough effect in the signal ratio; the % refers to the signal ratio; also: % of control where 0% means no effect); settings: NF-kB-bla ME-180 cells, beta-lactamase FRET ratio, 16 h; hits give high values
Procedure, shortened: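 NF-kB-bla ME-180 cells, 2,000/well; 23 nL compound or DMSO pinned; 16 hr, 37C/5% CO2; beta-lactamase FRET read-out.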

[17] = Cell Viability - NIH 3T3 (AID 541); settings: NIH 3T3 cell viability, qHTS; activity change, negative = cytotoxicity: at 92.2 µM (top of the series);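 also: cells exposed to compound for 40 hours; plate controls were DMSO alone for no effect and tamoxifen positive control for full effect; nearly all actives have a fitted effect of over 25% in size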
Procedure, shortened: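 In this cytotoxicity screen, acute toxicity is scored as an ATP drop measured by CellTiter-Glo in NIH 3T3 fibroblasts following a 40 hr, 37 °C incubation with compound.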

[18] = Cell Viability - HUV-EC-C (AID 542);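 also: cells exposed to compound for 40 hours; % is scaled to controls: 0 for no effect and ±100 for the full control effect; nearly all actives have a fitted effect of over 35% in size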
Procedure, shortened: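 Concentration-dependent ATP loss in HUV-EC-C cells is the measure. Exposure lasts 40 hr at 37 °C; luminescence follows CellTiter-Glo addition, and Hill fits give AC50.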

[19] = qHTS assay for small molecule disruptors of the mitochondrial membrane potential - 1 hr assay (AID 651754; calls by dose curve; also: % is scaled to controls: 0 for no effect and ±100 for the full control effect; nearly all actives have a fitted effect of over 35% in size)
Procedure, shortened: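 In this qHTS format, a 1 hr compound treatment of HepG2 cells precedes Mito-MPS staining, and membrane potential is judged from aggregate (red) against monomer (green) fluorescence intensity.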

[20] = Cellular Toxicity (caspase-3) Hek293 (AID 664); settings: HEK293 caspase-3 activation, DMSO = 0%, 100 µM tamoxifen = 100%; at 92.2 µM (top of the series);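 also: cells exposed to compound for 16 h at 37 °C before readout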
Procedure, shortened: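 Apoptosis readout: Caspase-Glo 3/7 signal in human HEK293 cells following 16-hour compound incubation. Responses scaled between DMSO baseline and 100 uM tamoxifen.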

COc1cc(C[C@H](C)N)c(OC)cc1I
inactive: outcome [2] | outcome [3]
active: Potency [1] 6.31 µM and 12.6 µM

CCn1cnc2c(Nc3cccc(Cl)c3)nc(N[C@@H]3CCCC[C@H]3N)nc21
inactive: outcome [2]

CC(C)[C@@]1(NC(=O)[C@H]2C[C@H]3c4cccc5[nH]cc(c45)C[C@@H]3N(C)C2)O[C@]2(O)[C@H]3CCCN3C(=O)[C@H](Cc3ccccc3)N2C1=O
inactive: Potency [1] | outcome [2]

Oc1ccc2c3c1O[C@@H]1c4[nH]c5c(c4C[C@@]4(O)[C@@H](C2)N(CC2CC2)CC[C@]314)C[C@]1(O)[C@@H]2Cc3ccc(O)c4c3[C@@]1(CCN2CC1CC1)[C@H]5O4
inactive: outcome [2] | outcome [3]

CC(=O)OCC1=C(C(=O)[O-])N2C(=O)[C@@H](NC(=O)CCC[C@@H](N)C(=O)[O-])[C@@H]2SC1.[Zn+2]
inactive: Potency [1] | outcome [2] | outcome [3]

CCN(CC)c1ncnc2c1ncn2[C@@H]1O[C@@H](COP(=O)(O)OP(=O)(O)C(Br)(Br)P(=O)(O)O)[C@H](O)[C@@H]1O
inactive: Potency [1] | outcome [3]

COc1ccc2c(c1)[C@]13CCCC[C@@H]1[C@H](C2)NCC3
inactive: Potency [1] | outcome [2] | outcome [3]

Nc1ncnc2c1ncn2[C@@H]1O[C@@H](COP(=O)(O)CP(=O)(O)OP(=O)(O)O)[C@H](O)[C@@H]1O
inactive: Potency [1] | outcome [2] | outcome [3]

C[N+]1(C)C2CC(OC(=O)C(CO)c3ccccc3)CC1[C@@H]1O[C@H]21 (stereo not given in full)
inactive: Potency [1] | outcome [3]

C=CCN1CC[C@]23c4c5ccc(O)c4O[C@@H]2/C(=N/NC(=O)c2ccccc2)CC[C@@]3(O)[C@H]1C5
inactive: Potency [1] | outcome [2] | outcome [3]

COc1cc([C@@H](O)CN)ccc1O
inactive: Potency [1] | outcome [2] | outcome [3]

COc1ccc2c3c1O[C@@H]1C(=O)CC[C@@]4(O)[C@@H](C2)N(CC2CC2)CC[C@]314
inactive: Potency [1] | outcome [2] | outcome [3]

C[C@]12CC[C@H](O)CC1=CC[C@@H]1[C@H]2CC[C@]2(C)C(=O)CC[C@H]12
inactive: Potency [1] | outcome [2] | outcome [3]

O=C(O)[C@H]1[C@H](C(=O)O)[C@H]2CC[C@@H]1O2
inactive: Potency [1] | outcome [2]

CC(C)N[C@@H](C)Cc1ccc(I)cc1
inactive: outcome [2] | outcome [3]

C[C@@]12CC[C@H]3[C@@H](CCC4=C(O)C(=O)CC[C@]43C)[C@H]1CCC2=O
inactive: outcome [2]

NC[C@H](O)c1cc(O)c(O)cc1F
inactive: Potency [1] | outcome [2] | outcome [3]

O=C(Nc1cc[c]([Sb](=[O])([OH])[OH])cc1)c1ccccc1
active: Potency [1] 5.01 µM

COC(=O)[C@H](N)CCCN=C(N)N[N+](=O)[O-]
inactive: outcome [2] | outcome [3]

N[C@H](Cc1ccc(N(CCCl)CCCl)cc1)C(=O)O
active: Potency [1] 15.8 µM

COc1ccc2c(c1O)-c1cccc3c1[C@H](C2)N(C)CC3
inactive: outcome [2] | outcome [3]
active: Potency [1] 3.98 µM

N[C@H](Cn1cc(I)c(=O)[nH]c1=O)C(=O)O
inactive: Potency [1] | outcome [2]

CCNC(=O)[C@@H]1O[C@@H](n2cnc3c(N)ncnc32)[C@@H](O)[C@H]1O
inactive: Potency [1] | outcome [3]

CC(C)[C@@]1(NC(=O)[C@@H]2C=C3c4cccc5[nH]cc(c45)C[C@@H]3N(C)C2)O[C@]2(O)[C@H]3CCCN3C(=O)[C@H](Cc3ccccc3)N2C1=O
active: Potency [1] 10 µM
inactive: outcome [2]

C[N+]1(C)CCc2cc3c(cc2[C@@H]1[C@@H]1OC(=O)c2c1ccc1c2OCO1)OCO3
inactive: outcome [2] | outcome [3]

N[C@H](Cn1ccc(=O)[nH]c1=O)C(=O)O
inactive: Potency [1] | outcome [2] | outcome [3]

CO[C@@H]1CC=C2CCN3CCC4=C(CC(=O)OC4)[C@]23C1
inactive: Potency [1] | outcome [2] | outcome [3]

CC(=O)[C@@H]1CC[C@H]2[C@H]3CC[C@H]4C[C@@H](O)CC[C@]4(C)[C@@H]3CC[C@]12C
inactive: outcome [2]

C[C@@]12CC[C@H]3[C@@H](CC=C4C[C@H](OS(=O)(=O)O)CC[C@]43C)[C@H]1CCC2=O
inactive: Potency [1] | outcome [2] | outcome [3]

CN1C[C@@H](CS(=O)(=O)N(C)C)C[C@H]2c3cccc4c3c(cn4C)C[C@@H]21
inactive: outcome [2] | outcome [3]

CCCN1CC[C@@H]2c3cc(O)ccc3CC[C@H]21
inactive: Potency [1] | outcome [2] | outcome [3]

NC(=O)CN1C[C@@H](O)CC1=O
inactive: Potency [1] | outcome [2] | outcome [3]

N[C@H](Cn1oc(=O)[nH]c1=O)C(=O)O
inactive: Potency [1]

C[Se]C[C@@H](N)C(=O)O
inactive: outcome [2] | outcome [3]

C[C@@]12CC[C@H]3[C@@H](CC[C@@H]4C[C@H](O)CC[C@]43C)[C@H]1CC[C@H]2O
active: Potency [1] 15.8 µM
inactive: outcome [3]

CC(C)C[C@H](NP(=O)(O)O[C@@H]1O[C@@H](C)[C@@H](O)[C@@H](O)[C@H]1O)C(=O)N[C@@H](Cc1c[nH]c2ccccc12)C(=O)O
inactive: Potency [1] | outcome [2] | outcome [3]

N[C@H](CCl)C(=O)O
inactive: Potency [1] | outcome [3]

ClC(Cl)Br
inactive: Potency [4] > 92 µM | caspase-3 activation [5] 0.703% | Potency [6] | Potency [7] | Potency [8] | Potency [9] | Potency [10] | Potency [11] | Potency [12] | Potency [13] | activation [14] -5.41% | activity change % (negative = inhibition) [15] 9.06% | activation [16] -1.16%

Nc1ccc(Cc2ccc(N)cc2)cc1
inactive: Potency [4] > 92 µM | Potency [17] | Potency [18] | caspase-3 activation [5] 2.26% | Potency [6] | Potency [10] | activation [14] 1.44% and -0.448% | activity change % (negative = inhibition) [15] 11% and -9.43% | activation [16] -0.031% and 0.544% | Potency [19]

Clc1ccc(Cl)c(Cl)c1
inactive: Potency [4] > 92 µM | Potency [17] | Potency [18] | caspase-3 activation [5] -0.724% | caspase-3 activation [20] 0.169% | Potency [6] | Potency [9] | Potency [11] | Potency [13] | activity change % (negative = inhibition) [15] -0.795% and 9.45%

CCCCOCC1CO1 (stereo not given)
inactive: Potency [4] > 92 µM | Potency [17] | Potency [18] | caspase-3 activation [5] -0.958% | Potency [6] | Potency [7] | Potency [8] | Potency [9] | Potency [10] | Potency [11] | Potency [12] | Potency [13] | activation [14] -2.49% | activity change % (negative = inhibition) [15] 12.9% | Potency [19]

N#CC(Cl)(Cl)Cl
inactive: Potency [17] | Potency [18] | caspase-3 activation [20] 1.68% | Potency [6] | Potency [7] | Potency [8] | Potency [9] | Potency [10] | Potency [11] | Potency [12] | Potency [13] | activation [14] 5.98% | activation [16] -0.633%
